Test results reported in PubChem BioAssay AID602329 (Broad Institute, 2012).
The campaign covered roughly 360,000 compounds. About 510 (0.14%) were called active. Only a selection was taken, and actives are over-represented in it overall. Unmarked numbers belong to inactive results.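 The calls were made as follows: active = mean normalized replicate activity at least 40 and at least half of replicates scoring 40 or more; inconclusive = only one of the two criteria met; inactive = mean below 40 and under half of replicates reaching 40.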

The compounds below were run against DNA repair and recombination protein RAD54-like (Homo sapiens) (UniProt Q92698) (assay: RAD54 Holliday junction migration blockers – biochemical, fluorescence, single point, primary screen (AID 602329;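 also: 0% = median of neutral control wells and 100% = median of positive control wells; inhibitors cause a drop in the FAM fluorescence signal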)). Conditions: RAD54 Holliday junction branch migration, FAM/BHQ fluorescence; at 10.4 µM; hits give high values.
Chain of DNA repair and recombination protein RAD54-like (Homo sapiens) (Q92698 whole entry, looked up): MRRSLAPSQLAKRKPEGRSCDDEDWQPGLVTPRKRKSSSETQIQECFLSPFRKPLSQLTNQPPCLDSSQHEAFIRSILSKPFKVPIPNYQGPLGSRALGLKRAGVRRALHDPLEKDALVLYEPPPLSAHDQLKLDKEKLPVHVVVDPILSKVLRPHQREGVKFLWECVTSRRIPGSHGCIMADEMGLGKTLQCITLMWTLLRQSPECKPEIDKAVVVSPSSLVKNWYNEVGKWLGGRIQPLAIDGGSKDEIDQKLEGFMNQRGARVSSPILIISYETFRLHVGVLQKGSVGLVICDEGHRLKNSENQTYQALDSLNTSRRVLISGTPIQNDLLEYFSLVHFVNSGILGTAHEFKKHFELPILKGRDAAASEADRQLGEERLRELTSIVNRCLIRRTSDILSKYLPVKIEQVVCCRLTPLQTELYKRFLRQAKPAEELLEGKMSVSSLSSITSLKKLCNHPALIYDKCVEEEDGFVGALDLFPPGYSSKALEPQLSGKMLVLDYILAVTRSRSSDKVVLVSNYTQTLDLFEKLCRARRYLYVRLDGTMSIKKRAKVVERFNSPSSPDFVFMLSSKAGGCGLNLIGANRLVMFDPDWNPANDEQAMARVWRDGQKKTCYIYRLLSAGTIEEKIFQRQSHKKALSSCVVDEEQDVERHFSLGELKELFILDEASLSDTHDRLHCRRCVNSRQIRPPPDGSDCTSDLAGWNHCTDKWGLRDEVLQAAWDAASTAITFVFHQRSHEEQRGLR

Compound	inhibition
CCC(=O)N(C)C[C@@H]1Oc2ncc(/C=C/c3ccccc3)cc2C(=O)N([C@@H](C)CO)C[C@H]1C	0.476%
CC(C)NC(=O)N(C)C[C@H]1Oc2ncc(-c3ccccc3F)cc2C(=O)N([C@@H](C)CO)C[C@@H]1C	-5.71%
COc1cccc(NC(=O)N(C)C[C@H]2Oc3cc(/C=C/c4ccccc4)ccc3S(=O)(=O)N([C@H](C)CO)C[C@@H]2C)c1	-2.16%
COc1ccc(S(=O)(=O)Nc2ccc3c(c2)CC(=O)N([C@H](C)CO)C[C@@H](C)[C@@H](CN(C)S(=O)(=O)c2ccc(F)cc2)O3)cc1	-1.32%
COc1ccc(CCNC(=O)c2ccc3c(c2)NC(=O)C(N2CCOCC2)S3)cc1OC (stereo unspecified)	-1.36%
CCCN(C)C[C@H]1Oc2cc(-c3ccc(C)cc3)ccc2S(=O)(=O)N([C@H](C)CO)C[C@H]1C	-15%
C[C@H](CO)N1C[C@H](C)[C@H](CN(C)S(=O)(=O)c2cccs2)Oc2c(NS(=O)(=O)c3ccc(Cl)cc3)cccc2C1=O	3.72%
O=C(C[C@H]1CC[C@@H](NC(=O)c2ccccc2)[C@@H](CO)O1)NCc1ccncn1	-7.18%
CCN(CC)CCNc1ccc(Cl)cc1[N+](=O)[O-]	7.16%
O=S(=O)(c1ccc(F)cc1)N1CC[C@@H]2[C@@H](CO)Nc3ccc(-c4ccccc4F)cc3[C@@H]21	7.93%
CCC(=O)N1C[C@H](C)[C@H](OC)CN(C)C(=O)c2ccc(NC(=O)c3cnccn3)cc2OC[C@@H]1C	-7.7%
CN1c2ccc(C#Cc3cccnc3)cc2[C@@H]2[C@@H](CCN2S(=O)(=O)c2ccccc2)[C@H]1CO	-8.94%
C[C@@H]1CN([C@@H](C)CO)C(=O)c2cc(-c3ccc(C#N)cc3)cnc2O[C@H]1CN(C)C(=O)CN(C)C	5.52%
COc1ccc(S(=O)(=O)N2CC[C@H]3[C@@H](CO)N(C)c4ccc(C#Cc5ccccc5OC)cc4[C@H]32)cc1	17.3%
C[C@H]1CN([C@@H](C)CO)C(=O)Cc2cc(NS(C)(=O)=O)ccc2O[C@@H]1CN(C)S(=O)(=O)c1ccc(Cl)cc1	4.72%
CC(C)NC(=O)Nc1ccc2c(c1)C(=O)N(C)[C@H]1CC[C@H](CC(=O)NCc3ccc(F)cc3)O[C@H]1CO2	7.11%
CN1CCN(Cc2c(O)ccc3c2oc(=O)c2ccccc23)CC1	61.1% (active)
COc1ccc(NC(=O)Nc2ccc3c(c2)CC(=O)N([C@@H](C)CO)C[C@H](C)[C@H](CN(C)C(=O)Nc2ccc4c(c2)OCO4)O3)cc1	-3.32%
CC(=O)N1[C@H](CO)[C@@H](c2ccccc2)[C@@H]1CN(CC(C)C)C(=O)c1ccccn1	-0.684%
CC(C)n1cnc2c(NCc3ccccc3)cc(OCC3CCN(C)CC3)cc21	78.7% (active)
C[C@@H]1CN([C@@H](C)CO)C(=O)c2cc(NC(=O)Nc3ccc(C(F)(F)F)cc3)ccc2O[C@@H](C)CCCCO[C@H]1CN(C)C(=O)CCCN(C)C	25%

Compound	inhibition
CCC(=O)N1C[C@@H](C)[C@@H](OC)CN(C)C(=O)c2ccc(NC(=O)c3ccccc3)cc2OC[C@H]1C	-5.42%
COc1cccc(NC(=O)N2C[C@@H](O)COC[C@@H]3O[C@@H](CC(=O)NC4CCC4)CC[C@H]32)c1	-4.41%
CC(C)NC(=O)Nc1ccc2c(c1)C(=O)N([C@H](C)CO)C[C@@H](C)[C@@H](CN(C)Cc1ccncc1)O2	-0.866%
CN1CCC[C@@H]1CCO[C@](C)(c1ccccc1)c1ccc(Cl)cc1	11.3%
COc1ccc(NC(=O)N[C@@H]2CC[C@H](CC(=O)NC3CCC3)O[C@H]2CO)cc1	4.37%
C[C@H]1CN([C@@H](C)CO)S(=O)(=O)c2ccc(-c3cccnc3)cc2O[C@H]1CN(C)C(=O)C1CCCCC1	0.93%
CCN(C[C@@H]1[C@@H](c2ccccc2)[C@H](CO)N1C(C)=O)C(=O)NC(C)C	-5%
CN1c2ccc(C3=CCCCC3)cc2[C@@H]2[C@@H](CCN2C(=O)Nc2cc(F)ccc2F)[C@@H]1CO	7.43%
O=C(Nc1cccc(Cl)c1)c1cc([N+](=O)[O-])ccc1N1CCN(CCO)CC1	-11.1%
COc1ccc(CCn2c(=N)c(C(=O)NCC3CCCO3)cc3c(=O)n4cccc(C)c4nc32)cc1OC (stereo unspecified)	52.7% (active)
O=C(C[C@@H]1C=C[C@@H](NC(=O)Nc2cccc(F)c2)[C@H](CO)O1)NCC1CCCCC1	-1.32%
COc1cccc2sc3cc(NCC[C@@H]4CCCN4C)ccc3c(=O)c12	94% (active)
CCC(=O)N(C)C[C@H]1Oc2ncc(-c3ccc(C)cc3)cc2C(=O)N([C@@H](C)CO)C[C@@H]1C	12%
C[C@@H]1CN([C@H](C)CO)C(=O)c2cc(NC(=O)CCCN(C)C)ccc2O[C@H]1CN(C)S(=O)(=O)c1ccc(Cl)cc1	3.22%
C[C@@H]1CN([C@@H](C)CO)C(=O)c2cc(-c3ccncc3)cnc2O[C@@H]1CN(C)C(=O)C1CCCCC1	-1.52%
CN1C(=O)c2cc(NS(=O)(=O)c3ccccc3F)ccc2OC[C@@H]2O[C@@H](CC(=O)NC3Cc4ccccc4C3)CC[C@@H]21	-2.97%
O=C(CCCN1C(=O)c2cccc3cccc(c23)C1=O)N1CCN(Cc2ccc3c(c2)OCO3)CC1	8.9%
CN1c2ccc(-c3ccc(F)cc3)cc2[C@@H]2[C@@H](CCN2S(=O)(=O)c2ccc(F)cc2)[C@@H]1CO	-1.5%
CCCNC(=O)C[C@@H]1CC[C@@H]2[C@H](COc3ccc(NC(=O)c4cc(F)cc(F)c4)cc3C(=O)N2C)O1	1.51%
COCC#Cc1cnc2c(c1)C(=O)N([C@H](C)CO)C[C@H](C)[C@H](CN(C)C(=O)Nc1cc(F)ccc1F)O2	0.435%
Cc1cc(Nc2cc(N3CCN(C)CC3)nc(Sc3ccc(NC(=O)C4CC4)cc3)n2)n[nH]1	17.6%

Compound	inhibition
C[C@@H]1CN([C@H](C)CO)S(=O)(=O)c2ccc(C3=CCCC3)cc2O[C@@H]1CN(C)C(=O)C1CCC1	-3.7%
O=C(NCCCN1CCOCC1)c1cc(-c2ccccc2F)no1	-15.8%
C[C@@H]1CN([C@@H](C)CO)S(=O)(=O)c2ccc(-c3ccccc3F)cc2O[C@H]1CN(C)Cc1cncnc1	-6.21%
CCN1CCN(CCNC(=O)c2ccc3c(c2)NC(=O)/C(=C\c2ccc(OC)c(OC)c2)S3)CC1	72.7% (active)
N#Cc1ccccc1S(=O)(=O)N1CCN(Cc2c(O)ccc3ccccc23)CC1	1.29%
Cc1ccc2nc3c(cc(C(=O)NCCc4ccccc4)c(=N)n3CC3CCCO3)c(=O)n2c1 (stereo unspecified)	12.1%
CO[C@@H](CN(C)C(=O)c1ccc2c(c1)OCO2)[C@@H](C)CN([C@H](C)CO)S(=O)(=O)c1ccccc1	2.31%
C[C@@H]1CN([C@@H](C)CO)C(=O)Cc2cc(NC(=O)Nc3ccc4c(c3)OCO4)ccc2O[C@@H]1CN(C)S(=O)(=O)c1ccc(Cl)cc1	1.58%
CC1CCN(C(=O)CCNC(=O)c2ccccc2)CC1	-8.53%
COc1ccc(S(=O)(=O)Nc2ccc3c(c2)C(=O)N([C@@H](C)CO)C[C@@H](C)[C@@H](CN(C)S(C)(=O)=O)O3)cc1	-4.67%
Cc1cccc2c1-c1sc(C(=O)NCCCN3CCc4ccccc4C3)cc1CO2	22%
O=C(CC1CC1)Nc1ccc2c(c1)[C@@H]1C[C@@H](CC(=O)NC3CCCCC3)O[C@H](CO)[C@@H]1O2	-1.82%
CCC(=O)N(C)C[C@H]1Oc2ncc(C#C[C@@H](C)O)cc2C(=O)N([C@@H](C)CO)C[C@H]1C	0.495%
Cn1cnc(S(=O)(=O)N2C[C@H](O)COC[C@@H]3O[C@H](CC(=O)NCc4cccc(F)c4)CC[C@H]32)c1	7.2%
Cc1ccc(S(=O)(=O)Nc2ccc3c(c2)C(=O)N([C@H](C)CO)C[C@H](C)[C@H](CN(C)Cc2ccccc2)OCCCC[C@@H](C)O3)cc1	5.79%
O=C(NC1Cc2ccccc2C1)[C@@H]1[C@@H](CO)[C@@H]2Cn3c(ccc(C4=CCCC4)c3=O)[C@H]1N2CC1CC1	2.91%
COc1ccc(S(=O)(=O)Nc2cccc3c2O[C@@H](CN(C)S(=O)(=O)c2c(C)noc2C)[C@@H](C)CN([C@H](C)CO)C3=O)cc1	4.47%
Cc1cccc(N(C)C(=O)c2cc3c(=O)[nH]c4ccc(C)cc4c3s2)c1	-5.82%
O=C(c1cccnc1)N1CCCCN2[C@@H](CO)[C@H](c3ccc(C#Cc4ccccc4)cc3)[C@@H]2C1	1.81%
